Experimental data: PubChem BioAssay (EPA / NIEHS)
Records with an inconclusive call do not appear. Calls of active or inactive are those of the source. The calls were made as follows: active = hit-call score of the fitted dose curve at least 0.9, where 1 is the maximum; inconclusive = response in the unintended direction; inactive = score below 0.9.

Experiments:
[1] = target: human Dopamine Receptor D4.4 (DRD4.4), DRD4 (gene 1815) (UniProt P21917); assay: NVS_GPCR_hDRD4.4: NovaScreen (NVS) G Protein-Coupled Receptor Assay for human Dopamine Receptor D4.4 (DRD4.4) (AID 2283264)
Chain of human Dopamine Receptor D4.4 (DRD4.4), DRD4 (gene 1815) (P21917 whole entry, looked up): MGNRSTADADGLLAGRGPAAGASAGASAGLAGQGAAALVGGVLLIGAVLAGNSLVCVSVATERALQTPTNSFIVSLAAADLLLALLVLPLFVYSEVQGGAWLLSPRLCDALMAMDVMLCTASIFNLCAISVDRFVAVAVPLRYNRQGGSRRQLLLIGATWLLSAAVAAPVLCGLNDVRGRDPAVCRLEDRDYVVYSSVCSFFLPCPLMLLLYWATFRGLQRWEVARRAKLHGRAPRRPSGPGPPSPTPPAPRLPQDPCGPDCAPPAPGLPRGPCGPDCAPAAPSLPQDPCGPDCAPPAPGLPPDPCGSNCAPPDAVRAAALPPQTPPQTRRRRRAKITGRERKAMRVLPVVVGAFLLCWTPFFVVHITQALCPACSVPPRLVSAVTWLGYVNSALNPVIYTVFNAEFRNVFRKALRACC
In short: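 Radioligand displacement on human DRD4.4 from CHO-derived membranes, 1 hour incubation, bound counts read by filtration and scintillation. Primary screen in duplicate at 25 uM; actives followed up in concentration series.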

[2] = target: human Dopamine Receptor D2 (DRD2), DRD2 (gene 1813) (UniProt P14416); assay: NVS_GPCR_hDRD2s: NovaScreen (NVS) G Protein-Coupled Receptor Assay for human Dopamine Receptor D2 (DRD2) (AID 2283266)
Chain of human Dopamine Receptor D2 (DRD2), DRD2 (gene 1813) (P14416 whole entry, looked up): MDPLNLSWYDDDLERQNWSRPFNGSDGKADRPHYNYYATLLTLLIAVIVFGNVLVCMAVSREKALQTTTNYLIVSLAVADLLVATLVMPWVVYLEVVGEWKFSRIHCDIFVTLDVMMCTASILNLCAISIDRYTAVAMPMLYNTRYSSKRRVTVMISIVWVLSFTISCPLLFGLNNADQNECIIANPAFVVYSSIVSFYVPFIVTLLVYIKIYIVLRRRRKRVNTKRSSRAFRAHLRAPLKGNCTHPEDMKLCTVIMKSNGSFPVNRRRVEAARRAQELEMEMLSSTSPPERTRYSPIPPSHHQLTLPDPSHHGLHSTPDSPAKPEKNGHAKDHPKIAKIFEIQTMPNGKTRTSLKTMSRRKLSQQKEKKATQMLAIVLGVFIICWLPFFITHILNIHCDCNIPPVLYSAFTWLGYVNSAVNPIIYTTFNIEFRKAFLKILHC
Description: (§1) NVS_GPCR_hDRD2s is a biochemical, single-readout assay that uses extracted gene-proteins from CHO in a cell-free assay. Measurements were taken 1.5 hours after chemical dosing in a 96-well plate.NVS_GPCR_hDRD2s is one of one assay component(s) measured or calculated from the NVS_GPCR_hDRD2s assay. It is designed to make measurements of radioligand binding, a form of binding reporter, as detected with scintillation counting signals by Filter-based radiodetection technology.Data from the assay component NVS_GPCR_hDRD2s was analyzed into 1 assay endpoint. This assay endpoint, NVS_GPCR_hDRD2s, was analyzed in the positive analysis fitting direction relative to DMSO as the negative control and baseline of activity. […] Furthermore, this assay endpoint can be referred to as a primary readout, because the performed assay has only produced 1 assay endpoint. […]
(§2) Binding assays used specific radioligands (tritiated, iodinated) with non-radioactive competitive displacement ligands in agonist or antagonist protocols (as indicated) and various reference compounds and inhibitors to titrate specific binding to receptors and transporters. Most enzyme assays (CYPs, kinases, phosphatases, proteases, HDACs) used recombinant protein and specific substrates (fluorescence mostly, some colorimetric and radioactive) and inhibitors, followed by a biochemical separation of substrate and product. […]

[3] = target: human Histamine 1 Receptor (H1), HRH1 (gene 3269) (UniProt P35367); assay: NVS_GPCR_hH1: NovaScreen (NVS) G Protein-Coupled Receptor Assay for human Histamine 1 Receptor (H1) (AID 2283268)
Chain of human Histamine 1 Receptor (H1), HRH1 (gene 3269) (P35367 whole entry, looked up): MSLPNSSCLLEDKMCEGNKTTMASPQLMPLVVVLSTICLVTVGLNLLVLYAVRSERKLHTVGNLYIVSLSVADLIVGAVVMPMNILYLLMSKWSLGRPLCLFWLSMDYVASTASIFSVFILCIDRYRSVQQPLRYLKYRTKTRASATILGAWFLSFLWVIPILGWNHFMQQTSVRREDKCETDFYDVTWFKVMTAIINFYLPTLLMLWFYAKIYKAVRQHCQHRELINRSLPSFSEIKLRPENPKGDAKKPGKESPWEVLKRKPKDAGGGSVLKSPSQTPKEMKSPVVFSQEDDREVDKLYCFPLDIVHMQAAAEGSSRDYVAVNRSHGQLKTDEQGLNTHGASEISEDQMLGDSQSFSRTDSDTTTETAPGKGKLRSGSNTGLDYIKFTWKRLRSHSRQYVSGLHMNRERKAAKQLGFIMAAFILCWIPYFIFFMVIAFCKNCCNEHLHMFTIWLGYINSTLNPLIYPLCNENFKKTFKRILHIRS
Description: as §1, with “NVS_GPCR_hH1” for “NVS_GPCR_hDRD2s”, “gene-proteins” for “gene-proteins from CHO”, “1 hour” for “1.5 hours”, “plate.NVS_GPCR_hH1” for “plate.NVS_GPCR_hDRD2s”, “NVS_GPCR_hH1,” for “NVS_GPCR_hDRD2s,”
as §2

[4] = target: Muscarinic acetylcholine receptor M3 (Homo sapiens) (UniProt P20309); assay: NVS_GPCR_hM3: NovaScreen (NVS) G Protein-Coupled Receptor Assay for human Muscarinic, M3 Receptor (AID 2283272)
Chain of Muscarinic acetylcholine receptor M3 (Homo sapiens) (P20309 whole entry, looked up): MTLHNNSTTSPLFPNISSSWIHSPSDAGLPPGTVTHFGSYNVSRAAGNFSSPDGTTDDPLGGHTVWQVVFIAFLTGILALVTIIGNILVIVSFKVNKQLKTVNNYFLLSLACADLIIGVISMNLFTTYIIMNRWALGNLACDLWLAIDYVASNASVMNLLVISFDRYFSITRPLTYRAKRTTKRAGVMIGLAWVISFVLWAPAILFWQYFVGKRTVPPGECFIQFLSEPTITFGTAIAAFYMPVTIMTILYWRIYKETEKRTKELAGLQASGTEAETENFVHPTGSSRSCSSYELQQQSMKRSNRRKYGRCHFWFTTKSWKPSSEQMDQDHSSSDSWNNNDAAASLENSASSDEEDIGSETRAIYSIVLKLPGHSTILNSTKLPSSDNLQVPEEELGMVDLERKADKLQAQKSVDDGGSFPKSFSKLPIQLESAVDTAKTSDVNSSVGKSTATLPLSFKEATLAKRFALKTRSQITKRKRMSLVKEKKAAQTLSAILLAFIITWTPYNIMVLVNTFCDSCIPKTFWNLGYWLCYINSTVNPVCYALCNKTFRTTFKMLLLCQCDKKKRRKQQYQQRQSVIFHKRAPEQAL
In short: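 Radioligand displacement binding on human M3 receptor in CHO-derived membranes, 1 h incubation, filter-based scintillation counting. Primary screen in duplicate at 25 uM; actives followed up in concentration series; loss of signal versus DMSO.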

[5] = target: Muscarinic acetylcholine receptor M5 (Homo sapiens) (UniProt P08912); assay: NVS_GPCR_hM5: NovaScreen (NVS) G Protein-Coupled Receptor Assay for human Muscarinic, M5 Receptor (AID 2283275)
Chain of Muscarinic acetylcholine receptor M5 (Homo sapiens) (P08912 whole entry, looked up): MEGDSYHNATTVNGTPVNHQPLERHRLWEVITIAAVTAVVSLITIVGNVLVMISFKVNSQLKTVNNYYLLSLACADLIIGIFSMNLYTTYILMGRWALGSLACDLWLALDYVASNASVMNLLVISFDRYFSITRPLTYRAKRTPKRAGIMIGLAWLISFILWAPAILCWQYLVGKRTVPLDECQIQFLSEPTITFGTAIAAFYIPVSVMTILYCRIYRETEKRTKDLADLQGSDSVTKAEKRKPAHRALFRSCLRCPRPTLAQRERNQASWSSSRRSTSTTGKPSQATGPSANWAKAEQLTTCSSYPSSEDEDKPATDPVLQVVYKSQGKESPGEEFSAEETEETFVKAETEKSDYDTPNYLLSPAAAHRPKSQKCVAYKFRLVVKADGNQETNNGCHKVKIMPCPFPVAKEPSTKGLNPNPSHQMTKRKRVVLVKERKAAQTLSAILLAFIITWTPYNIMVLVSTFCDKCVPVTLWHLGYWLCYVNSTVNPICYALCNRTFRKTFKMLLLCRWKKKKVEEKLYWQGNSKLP
In short: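 Radioligand displacement on CHO-derived membrane preparations, 1 h, filter-based scintillation counting. Single-concentration duplicate screen at 25 uM; hits (e.g. 30% inhibition) retested in singleton concentration-response up to 50 uM. Loss of binding fitted versus DMSO.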

[6] = target: human Opioid Receptor Delta 1 (Opiate D1), OPRD1 (gene 4985) (UniProt P41143); assay: NVS_GPCR_hOpiate_D1: NovaScreen (NVS) G Protein-Coupled Receptor Assay for human Opioid Receptor Delta 1 (Opiate D1) (AID 2283280)
Chain of human Opioid Receptor Delta 1 (Opiate D1), OPRD1 (gene 4985) (P41143 whole entry, looked up): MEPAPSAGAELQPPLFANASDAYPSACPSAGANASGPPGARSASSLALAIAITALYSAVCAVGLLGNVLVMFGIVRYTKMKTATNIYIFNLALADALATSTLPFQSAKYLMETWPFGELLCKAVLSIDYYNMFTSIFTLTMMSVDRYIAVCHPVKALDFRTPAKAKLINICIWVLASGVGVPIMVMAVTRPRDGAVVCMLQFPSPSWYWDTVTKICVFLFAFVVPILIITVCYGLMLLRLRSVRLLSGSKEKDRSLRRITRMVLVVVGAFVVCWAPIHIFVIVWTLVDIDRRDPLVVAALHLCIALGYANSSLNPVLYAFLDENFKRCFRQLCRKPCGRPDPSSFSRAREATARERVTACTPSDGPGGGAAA
In short: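 Radioligand displacement on membranes from CHO cells expressing the receptor, read by filter scintillation counting 1 h after dosing. Duplicate single-point screen at 25 uM, then concentration series for actives; loss of signal versus DMSO.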

[7] = target: human Purinergic Receptor P2Y, P2RY1 (gene 5028) (UniProt P47900); assay: NVS_GPCR_hPY2: NovaScreen (NVS) G Protein-Coupled Receptor Assay for human Purinergic Receptor P2Y (AID 2283281)
Chain of human Purinergic Receptor P2Y, P2RY1 (gene 5028) (P47900 whole entry, looked up): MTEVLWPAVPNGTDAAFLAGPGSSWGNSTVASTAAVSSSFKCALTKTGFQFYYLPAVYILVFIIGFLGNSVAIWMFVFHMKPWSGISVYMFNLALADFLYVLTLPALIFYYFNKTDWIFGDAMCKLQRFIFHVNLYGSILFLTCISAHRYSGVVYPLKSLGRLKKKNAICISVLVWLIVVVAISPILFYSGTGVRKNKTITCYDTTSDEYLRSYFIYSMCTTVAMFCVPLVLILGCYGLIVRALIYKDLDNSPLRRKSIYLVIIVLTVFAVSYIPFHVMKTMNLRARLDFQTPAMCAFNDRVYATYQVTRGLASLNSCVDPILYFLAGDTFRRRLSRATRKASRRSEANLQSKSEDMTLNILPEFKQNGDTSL
Description: as §1, with “NVS_GPCR_hPY2” for “NVS_GPCR_hDRD2s”, “U937” for “CHO”, “1 hour” for “1.5 hours”, “48-well plate.NVS_GPCR_hPY2” for “96-well plate.NVS_GPCR_hDRD2s”, “NVS_GPCR_hPY2,” for “NVS_GPCR_hDRD2s,”
as §2

Structure (SMILES) | AC50 [1] | AC50 [2] | AC50 [3] | AC50 [4] | AC50 [5] | AC50 [6] | outcome [7]
CCCCCCCCCCCCc1cccc(S(=O)(=O)O)c1 | 13.6 µM (active) | 22.5 µM (active) | 25.4 µM (active) | 16.3 µM (active) | 28.4 µM (active) | 11.8 µM (active) | inactive
Cc1cc(Cl)ccc1OC(C)C(=O)O (stereo not drawn) |  |  |  |  |  |  | inactive
